High-throughput results from PubChem.
This is one part of a sample in which hits are shown more often than they occur.
Tg IFNy HTS: blocks Toxoplasma gondii growth in the presence of IFN-gamma | Toxoplasma gondii growth in IFN-gamma-treated host cells; stronger effect = lower value | activity change, negative = inhibition, % (no concentration beside the values) | 69,000 tested, 3.8% active; in the data active means activity change below about -70%, passing the limit was not always enough;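 further: host cells are HeLa cells infected with Toxoplasma gondii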
Active calls of the source: *; i = inactive; ! = not confirmed by another sample.

SMILES	Tg IFNy HTS
Cc1ccc2nc(-c3ccccn3)cc(C(=O)Nc3n[nH]c4nc(C)ccc34)c2c1	-99*
CSc1ccc(C2c3[nH]c4ccccc4c3CCN2C(=O)c2ccccc2Cl)cc1 (centres undefined)	89
C=CCN1C(=O)COC2(CCN(Cc3cnn(C)c3)CC2)C1C (centres undefined)	-78*
O=c1[nH]c(=O)n([C@H]2C[C@H](O)[C@@H](CO)O2)cc1C(F)(F)F	-77*!
CCCCCCn1c(=O)c2c(ncn2C)n(C)c1=O	16
CCCNC(=O)N1CCc2nc(-c3ccc(C)cc3)sc2C1	6
CC(=O)N1C(C(=O)O)Cc2c([nH]c3ccccc23)C1C (centres undefined)	124
Nc1ccn([C@@H]2O[C@H](CO)[C@@H](O)[C@H]2O)c(=O)n1	11
COCCn1c(C(=O)NCCCN2CCOCC2)cc2c1c1ccccc1n2C(C)C	-21
COc1ccc(F)c(CN2CCC(NS(C)(=O)=O)CC2)c1Cl	4
Nc1c(-c2nnc(-c3ccccc3)o2)sc2nc(-c3ccccc3)cc(-c3ccccc3)c12	-87*
Cc1occc1C(=O)N1CC[C@H](OCC2CC2)[C@@H]1Cc1cnn(C)c1	1
COc1cccc(Nc2nc(N)nc(CSc3nnc(C)s3)n2)c1	24
Cc1cccc(N2CCC(NCCSc3ncn[nH]3)CC2)c1	-7
CN(C)C(=O)CCCn1cnc(-c2ccccc2)c1-c1cc2ccccc2[nH]1	-6
O=C(/C=C/c1ccc2c(c1)OCO2)N1CCCCC1	95
OCC1(Cc2ccccc2)CCCN(c2ccc(-c3ccccc3)nn2)C1 (centres undefined)	-27
CN(CC1Cc2ccccc2O1)c1ccc(-c2nccn2C)nn1 (centres undefined)	i
CC(C)c1cc2cccnc2n1CCc1noc(-c2ccc(C(F)(F)F)cc2)n1	66
Brc1ccc2[nH]c3c(Br)cc(Br)cc3c2c1	16
CCc1ccccc1NC(=O)c1nnn(Cc2nc(-c3ccccc3)oc2C)c1C	76
COc1ccc(-c2nc3c(s2)CN(S(=O)(=O)c2cccs2)CC3)cc1	-94*
CCC(=O)OCC(=O)[C@@]1(OC(=O)CC)[C@@H](C)C[C@H]2[C@@H]3CCC4=CC(=O)C=C[C@]4(C)[C@@]3(Cl)[C@@H](O)C[C@@]21C	-74*!
C[C@]12CCC3c4ccc(O)cc4CCC3C1CCC2=O (some centres undefined)	-79*
CCN1C(=O)CCc2cc(NS(=O)(=O)c3ccc(C)c(Cl)c3)ccc21	-83*
SMILES	Tg IFNy HTS
Cc1onc(-c2c(Cl)cccc2Cl)c1-c1nc2cccc(F)c2c(=O)o1	-35
COC1C2CCC1N(C(=O)CCc1ccccc1Cl)CCO2 (centres undefined)	-3
CCOc1ccc(N(Cc2nc(-c3ccc(C)cc3)oc2C)S(=O)(=O)c2ccccc2)cc1	15
Cc1ccc(-c2coc(-c3ccc(NC(=O)COc4ccc(F)cc4)cc3)n2)cc1	-41
CSc1ccc(C2c3[nH]c4ccccc4c3CCN2C(=O)c2cccc(C)c2)cc1 (centres undefined)	-115*
COc1ccccc1-n1cc(-c2ccnc(NCCc3cnccn3)n2)cn1	-28
CCn1c(-c2cc(NC(=O)c3cccnc3)n[nH]2)cc2ccccc21	-105*
CSc1nccc(NCC2CNCCOC2)n1 (centres undefined)	5
CCc1ccc(Nc2nc(-c3ccc(OC)cc3)nc3ccccc23)cc1	-20
S=c1[nH]cc(-c2ccc(Br)cc2)[nH]1	-97*
COc1ccc(CNC(=O)c2nc(Nc3ccccc3)c3ccccc3n2)cc1OC	-42
COC1C2CCC1N(C(=O)c1cscn1)C2 (centres undefined)	98
O=C(CCCCCCC(=O)Nc1cccnc1)NO	-84*
CCOC(=O)c1nc(NC2CCCCCC2)c2ccccc2n1	-14
COc1ccc(Cl)cc1NC(=O)Nc1cc(C)nc2ccccc12	-86*
CC(Cc1cnccn1)NC(=O)c1cn(C/C=C/c2ccccc2)nn1 (centres undefined)	4
CN1C(=O)c2cc(NC(=O)c3cccc(F)c3)ccc2OC[C@@H]2O[C@H](CC(=O)NCC3CCCCC3)CC[C@@H]21	-23
COc1ccc([C@@H]2CN(S(C)(=O)=O)[C@H]3CCN(C(=O)c4cccnc4)C[C@@H]23)cc1	62
Cc1nc2c(c(=O)[nH]1)CCN(C(=O)c1sc(-c3ccccc3F)nc1C)CC2	-50
O=C(NCc1cn2ccsc2n1)C1CC2(CCNCC2)CN1 (centres undefined)	13
CS(=O)(=O)N1C[C@@H]2N[C@H](C1)[C@@H]2c1ccc(-c2ccccc2)cc1	-67
Cc1cccc(CN2C[C@H]3[C@H](C(=O)N4CCOCC4)CCS(=O)(=O)[C@H]3C2)c1	-1
NC(=O)c1ccc(I)c([N+](=O)[O-])c1	20
O=C(NCc1cccc(F)c1)c1nc2c(o1)CN(c1ncccn1)C2	-61
Cc1ccccc1NC(=O)CN(c1cc(Cl)ccc1C)S(C)(=O)=O	-39
SMILES	Tg IFNy HTS
CCn1cc(S(=O)(=O)N2CCCC(N(C)C)CC2)cn1 (centres undefined)	-6
Fc1cccc(CN(Cc2cncn2Cc2ccccc2)CC2CCCO2)c1 (centres undefined)	-93*
CN1[C@@H]2CC[C@H]1CC(OC(=O)c1c[nH]c3ccccc13)C2 (some centres undefined)	-5
CCOc1ccccc1C(=O)N1CCC(c2nc(C(=O)N3CCCC3)c(C)o2)CC1	-53
O=C(c1c(O)cccc1O)N1CCCC(OCc2cccnc2)C1 (centres undefined)	6
CC(NC(=O)Cn1nc(-c2ccco2)ccc1=O)c1ccccc1 (centres undefined)	1
CC(=O)N1CCOCC2(CN(Cc3cnn(C)c3)CCO2)C1 (centres undefined)	8
O=C(CSc1ncnc2nc[nH]c12)Nc1nc2ccccc2s1	69
CCOc1ccc(-c2cc3c(=O)n(Cc4nc(-c5ccccc5OCC)oc4C)ccn3n2)cc1	91
Cc1cnc(CNC(=O)c2nc(-c3cn(Cc4ccccc4)c(C)n3)n3ccccc23)cn1	-2
Cc1cc(C)n(CC(O)Cn2c3ccc(Cl)cc3c3cc(Cl)ccc32)n1 (centres undefined)	-36
Cc1cccc(-c2nnc(-c3nc(Nc4ccc(C)c(F)c4)c4ccccc4n3)o2)c1	52
Cc1c(Cl)cccc1S(=O)(=O)N1CCc2nc(-c3ccccc3)sc2C1	-83*
CN(C)C(=O)[C@]12CCCN(C(=O)c3ccccn3)C[C@@H]1CN(c1ccccn1)C2	4
COc1ccc(-c2nc(Nc3ccc(F)cc3)c3ccccc3n2)cc1	-28
O=C(c1cc2cccnc2n(Cc2ccccc2F)c1=O)N1CCCC1	68
Cc1cc2ncc(-c3ccccc3)nc2cc1C	401
Cc1sc2ncn(-c3ccc(Cl)cc3)c(=O)c2c1C	30
COc1ccc(Oc2cccc(Cl)c2CNC(=O)CSCC(=O)O)cc1	31
COc1cccc(S(=O)(=O)Nc2ccc3c(c2)C(=O)N(C)C[C@H](OC)[C@H](C)CN(Cc2ccccc2F)[C@H](C)CO3)c1	-57
CC(C)N(C(=O)Cn1c(C(F)F)cc2cccnc21)C(C)C	248
CCn1c(=O)c(-c2nc(-c3ccccc3F)no2)c(O)c2cc(F)ccc21	36
Cc1occc1C(=O)N1C[C@H](Oc2ccccn2)[C@@H]2OCCC[C@@H]21	-5
O=C(CSc1nc(=O)c2ccccc2s1)NC12CC3CC(CC(C3)C1)C2	20
CCc1ccc(CNC(=O)c2nc(Nc3ccc(C)cc3)c3ccccc3n2)cc1	-55
CN(Cc1ccc2nsnc2c1)Cc1ccccc1C(=O)O	3
Cc1ccc(C)c(-c2noc(-c3c(O)c4ccc(F)cc4[nH]c3=O)n2)c1	67
COc1cccc(CNc2ncc(-c3ccncc3)c(-c3cccs3)n2)c1	-52
